G9a inh: qHTS Assay for Inhibitors of Histone Lysine Methyltransferase G9a. Histone-lysine N-methyltransferase EHMT2 (Homo sapiens), Q96KQ7. Potency, µM (highest dose often 102 µM), for the others: at the highest dose activity, negative = inhibition, actives largely listed as inhibitors. 350,000 tested, 8.8% active. AID 504332, 2011. G9a H3K9 monomethylation, AlphaScreen, 2 h; further: on the % scale 0 is the no-effect control and ±100 the full control effect; nearly all actives have a fitted effect of over 75% in size
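Quantitative HTS format: methyltransferase activity on a biotin-tagged H3K9 peptide is measured by AlphaScreen, using a rabbit anti-monomethyl-H3K9 antibody with streptavidin donor and anti-IgG acceptor beads. Final levels are 20 nM enzyme, 500 nM peptide, 20 uM SAM; 2 h RT.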
L3MBTL1 block: qHTS Assay for the Inhibitors of L3MBTL1. Lethal(3)malignant brain tumor-like protein 1 (Homo sapiens), Q9Y468. AlphaScreen L3MBTL1–H3K9me1 peptide binding. 230,000 tested, 0.66% active. AID 485360, 2010. Potency, µM (highest dose often 57.1 µM), for inactives: top-dose activity, negative = inhibition, actives largely listed as inhibitors; further: on the % scale 0 is the no-effect control and ±100 the full control effect; nearly all actives have a fitted effect of over 60% in size
Target sequence (Q9Y468 whole entry, looked up): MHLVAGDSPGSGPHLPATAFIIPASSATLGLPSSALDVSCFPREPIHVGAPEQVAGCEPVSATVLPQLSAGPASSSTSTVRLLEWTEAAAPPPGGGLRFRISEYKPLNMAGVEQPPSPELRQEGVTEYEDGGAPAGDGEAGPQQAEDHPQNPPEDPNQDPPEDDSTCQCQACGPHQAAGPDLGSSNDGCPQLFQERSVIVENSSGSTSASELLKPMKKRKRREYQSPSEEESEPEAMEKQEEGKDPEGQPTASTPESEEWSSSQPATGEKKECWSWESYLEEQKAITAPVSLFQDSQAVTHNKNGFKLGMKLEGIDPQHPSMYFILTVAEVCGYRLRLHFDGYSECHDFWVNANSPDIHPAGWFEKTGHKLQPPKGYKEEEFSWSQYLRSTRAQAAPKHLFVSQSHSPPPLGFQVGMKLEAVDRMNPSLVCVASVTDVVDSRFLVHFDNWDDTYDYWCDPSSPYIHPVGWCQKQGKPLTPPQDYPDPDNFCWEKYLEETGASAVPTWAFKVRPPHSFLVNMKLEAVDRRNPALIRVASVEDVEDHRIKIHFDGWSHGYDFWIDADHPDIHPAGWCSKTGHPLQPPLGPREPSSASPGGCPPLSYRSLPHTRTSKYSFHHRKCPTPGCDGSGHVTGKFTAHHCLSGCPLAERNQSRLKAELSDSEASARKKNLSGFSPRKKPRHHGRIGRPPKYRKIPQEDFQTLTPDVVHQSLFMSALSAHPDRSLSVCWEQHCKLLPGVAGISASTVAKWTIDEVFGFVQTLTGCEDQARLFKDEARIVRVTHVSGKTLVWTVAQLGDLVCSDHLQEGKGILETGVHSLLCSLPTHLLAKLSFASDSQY
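L3MBTL1 (50 nM) pre-complexed 30 min with biotinylated H3(1-15)K9me1 peptide (75 nM), then compounds added for 30 min at room temperature; AlphaScreen streptavidin donor/nickel chelate acceptor beads (10 ug/mL final) read after 30 min dark incubation.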
JMJD2A Tudor: qHTS Assay for Inhibitors of JMJD2A-Tudor Domain | Lysine-specific demethylase 4A (Homo sapiens), O75164 | Potency, µM (series often up to 114 µM), for the others: at the highest dose activity change, negative = inhibition, hits mostly inhibitors | 390,000 tested, 4.4% active | AlphaScreen JMJD2A-Tudor / H3K4me3 peptide binding | AID 504339, 2011; further: on the % scale 0 is the no-effect control and ±100 the full control effect; nearly all actives have a fitted effect of over 50% in size
HP1b binding inh: HTS for Inhibitors of HP1-beta Chromodomain Interactions with Methylated Histone Tails; Chromobox protein homolog 1 (Homo sapiens), P83916; AlphaScreen HP1-beta / biotin-H3K9me3 peptide binding; Potency, µM (series often up to 114 µM), without a hit: top-dose activity change, negative = inhibition, most hits filed as inhibitors; 390,000 tested, 0.56% active; AID 540317, 2011; further: nearly all actives have a fitted effect of over 70% in size
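Compound inhibition of the preformed complex between 50 nM HP1-beta and 50 nM biotinylated H3K9me3 peptide was read by AlphaScreen. Buffer was PBS pH 7.4 with 0.01% Tween-20. Incubations ran 30 min at room temperature, with 10 ug/mL donor/acceptor beads.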
BAZ2B inh: qHTS Assay for Inhibitors of BAZ2B; AID 504333, 2011; Bromodomain adjacent to zinc finger domain protein 2B (Homo sapiens), Q9UIF8; AlphaScreen BAZ2B-H3K14Ac peptide displacement; 360,000 tested, 4.4% active; Potency, µM (highest dose often 114 µM), for inactives: at the highest dose activity change, negative = inhibition, usual class: inhibitors; further: on the % scale 0 is the no-effect control and ±100 the full control effect; nearly all actives have a fitted effect of over 60% in size
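BAZ2B 50 nM plus b-H3(5-23)K14Ac 50 nM, PBS pH 7.4/0.01% Tween-20, 30 min RT; compound added (max 110 uM), 30 min RT; streptavidin donor/Ni-chelate acceptor beads 10 ug/mL final, 20 min dark; AlphaScreen read.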
* marks the source's active call; other numbers are inactive results; ? = inconclusive; . = no result given; [ ] = remark or other dose. Shown are actives, neighbours in structure and some others; about 11% of the full set was active somewhere. The call rests on the fitted dose curve; in most records, active means well fitted inhibition curve with a large enough effect; inconclusive means small, poorly fitted or top-dose-only effect; inactive means no such curve, though single readings can be large or run the other way. Potency means the concentration at half of the fitted maximal effect.

SMILES	G9a inh	L3MBTL1 block	JMJD2A Tudor	HP1b binding inh	BAZ2B inh
CC(=O)c1cccc(NC(=O)COC(=O)CCC(=O)c2cccs2)c1	10%[0.501 µM]	9%	-10%	5%	-3%
CS(=O)(=O)N1CCN(Cc2ccccc2C(F)(F)F)CC1	14%[59 µM]	5%	-16%[11.4 µM]	30%	3%
Cc1cccc(-n2cc(CN3CCN(Cc4nccn4C)CC3)c(-c3cccc(F)c3)n2)c1	.	-9%	?	-10%	?
COc1ccc(OC)c(-c2csc(-c3c(N)c(C(=O)c4ccc(Cl)cc4)n4ccccc34)n2)c1	11%[59 µM]	.	-10%	21%	5%
Cc1c(-n2c(-c3ccccc3Cl)n[nH]c2=S)c(=O)n(-c2ccccc2)n1C	45µM*	-14%	?	50%	?
Cc1cc(=O)oc2cc(OCC(=O)Nc3c(C)n(C)n(-c4ccccc4)c3=O)c(Cl)cc12	-7%	5%	-3%	25%	79µM*
Cc1ccc(-c2cc(C(=O)N3CC(C)CC(C)C3)c3ccccc3n2)o1 (stereo unspecified)	8.9µM*	.	28µM*	?	79µM*
Cc1cc(=O)n(C)c(=O)n1CCCCCN1CCCC1	?	28µM*	2.5µM*	?	50µM*
Cc1ccc(NC(=O)c2ncn(CCCN3CCN(Cc4cccc5ccccc45)CC3)n2)cc1C	.	.	50µM*	?	.
Cn1ccc2c(OCC(=O)NCc3ccccc3Cl)cccc2c1=O	-1%[59 µM]	.	6%	35%	-2%
C/C(=N\NC(=O)c1cccc(Br)c1)c1ccccn1	27%	.	22µM*	29%	3.5µM*
O=C(CCSc1nnc2scc(-c3ccccc3)n12)NCc1ccc2c(c1)OCO2	5%[59 µM]	-7%	-18%	14%	0%
O=c1ccc2cc(S(=O)(=O)N3CCOCC3)ccc2o1	4%[59 µM]	-3%	0%	12%	-12%
CC(C)NC(=O)NC(=O)CSc1ccc(S(=O)(=O)N2CCOCC2)cn1	45µM*	3%	10%	22%	34%
CC(=O)[C@]1(O)Cc2c(O)c3c(c(O)c2[C@@H](O[C@H]2C[C@H](N)[C@H](O)[C@H](C)O2)C1)C(=O)c1ccccc1C3=O	13µM*	.	?	-38%	.
CC(C)(C)c1onc(OCP(=O)(O)O)c1CC(N)C(=O)O (stereo unspecified)	5.3µM*	.	.	.	.
COc1ccc2nc(C)cc(SCC(=O)N/N=C/c3ccc(O)c(O)c3)c2c1	35µM*	-10%	-30%	-5%	?
CC(C)(C)c1nnc(NC(=O)C2CC(=O)N(CCc3ccc(F)cc3)C2)s1 (stereo unspecified)	32µM*	.	-16%	-16%	8%
O=S(=O)(NCC(c1ccco1)N1CCc2ccccc21)c1ccccc1 (stereo unspecified)	45µM*	?	?	?	40µM*
COc1ccccc1C(=O)N(Cc1ccco1)Cc1ccccc1F	-23%[59 µM]	.	-31%	-3%	?
CCN(CC)C1=N/C(=C\c2ccco2)C(=O)N1c1ccccc1	28µM*	-13%	-21%	1%	?
CC(/C=N/n1c(-c2cccnc2)n[nH]c1=S)=C\c1ccccc1	0.89µM*	-5%	20µM*	17%	?
Nn1cc(-c2ccccc2)nc1SCC(=O)N1CCN(S(=O)(=O)c2ccccc2)CC1	25µM*	-3%	-21%	9%	?
O=[N+]([O-])c1ccc(N2CCN(Cc3ccc([N+](=O)[O-])o3)CC2)cc1	?	-5%	20µM*	?	32µM*
CNC[C@H](O)[C@H](O)[C@H](O)[C@H](O)CO	19%[21.5 µM]	.	.	.	.
SMILES	G9a inh	L3MBTL1 block	JMJD2A Tudor	HP1b binding inh	BAZ2B inh
CC(=O)Nc1ccc(NC(=O)COC(=O)c2ccccc2SCC(=O)N2CCCC2)cc1	18µM*	-2%	-23%	25%	4%
Cc1ccc2cc(C(c3nnnn3Cc3ccccc3)N3CCc4ccccc43)c(=O)[nH]c2c1C (stereo unspecified)	20µM*	.	-21%	45%	6%
O=C(COc1cccc2ccccc12)NNC(=O)c1cnccn1	-13%	15%	-2%	40%	7%
Cc1ccc(C)n1-c1ccc(C(=O)NN)cc1	45%[59 µM]	11%	50µM*	11%	8%
COc1ccc(CC(=O)NNC(=O)c2cnccn2)cc1	7.9µM*	22%	-8%	31%	4%
O=C(O)CC1S/C(=N/N=C/C=C/c2ccccc2)NC1=O (stereo unspecified)	7.9µM*	10%	79µM*	22%	79µM*
O=C(NNC(=O)C1CC1)c1ccc(F)cc1F	.	39%	-10%	4%	.
Cc1ccc(C)c(N2CCN(C(=O)c3cc4ccccn4n3)CC2)c1	50µM*	-2%	-18%	34%	-6%
Cn1c(SCC(=O)NC(c2ccccc2)c2ccccc2)nnc1-c1cccs1	-35%[12.7 µM]	.	50µM*	-11%	-5%
CN(CC(=O)NCc1ccccc1F)S(=O)(=O)c1ccc(Cl)cc1	12%	.	-1%	46%	8%
COc1ccc([N+](=O)[O-])cc1NC(=S)NC(NC(=O)Cc1ccc(OC)c(OC)c1)C(Cl)(Cl)Cl (stereo unspecified)	-8%	4%	-22%	-10%	3%
Cc1cc(C=C2C(=O)c3ccccc3C2=O)c(C)n1-c1ccc(C(=O)O)cc1	35µM*	?	-27%	-11%	?
Cc1ccccc1OCC(O)CN1CCN(C)CC1 (stereo unspecified)	50µM*	-5%	-27%	20%	?
CC1CCN(C(=O)CN2c3ccc(Br)cc3-c3ccccc3S2(=O)=O)CC1	0%[59 µM]	.	-24%	39%	-16%
O=C(N/N=C\c1ccc(O)c([N+](=O)[O-])c1)C1COc2ccccc2O1 (stereo unspecified)	.	-14%	-6%	15%[57 µM]	-19%
Cc1cccc(Nc2nnc(-c3ccc(C)c(S(=O)(=O)NCC4CCCO4)c3)c3ccccc23)c1 (stereo unspecified)	-48%[59 µM]	.	-6%	31%	1%
CCCCn1c(SCc2nc3ccccc3s2)nc2ccccc2c1=O	5%[59 µM]	0%	-11%	83%	3%
COc1ccc(CCNC(=O)C(=O)Nc2nccs2)cc1OC	?	2%	79µM*	26%	-1%
COc1ccc(C(CCNCc2ccc(N(C)C)cc2)c2ccccc2)cc1 (stereo unspecified)	1%[2.33 µM]	.	25µM*	40µM*	11µM*
COC(=O)c1ccc(C(=O)N(CCN(C)C)c2nc3c(Cl)cccc3s2)cc1	56µM*	.	-12%	3%	.
C=CCn1c(SCC(=O)N(C)CC(=O)Nc2ccc(C)cc2)nnc1-c1ccncc1	.	-3%	-19%	2%	.
O=C(NC(=S)Nc1ccccc1N1CCCCC1)c1ccc(F)cc1Cl	-7%[12.7 µM]	.	-20%	17%	-30%
O=C(CC1(O)C(=O)N(CCc2ccccc2)c2ccc(Br)cc21)c1ccccc1O (stereo unspecified)	?	.	?	-6%	?
COc1cccc(OC)c1C(=O)N1CCN(Cc2ccccc2C)CC1	32µM*	3%	-32%[11.4 µM]	?	50µM*
COc1ccc(CNC2CCCc3ccccc32)c(OC)c1 (stereo unspecified)	.	-3%	50µM*	?	4%

Screens from PubChem.
